The values below come from PubChem BioAssay (NCI).

Structures are written as SMILES. Compounds without any hit were thinned out: in the full panel of roughly 79,000, 15% have a hit. A number with no mark means an inactive call. Active and inactive are the calls of the source. Rule as the data show it: active = growth inhibition above about 70%; inactive = the rest.

A short description of test [1]: NCI Yeast Anticancer Drug Screen. Data for the rad50 strain (AID 155).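 Also: 0% = growth of vehicle-only cultures of the same strain.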 Conditions: S. cerevisiae rad50 strain growth inhibition; at 50.0 µM; active compounds read high. The procedure, abridged:
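Genetically altered yeast (DNA repair pathway); compound treatment; growth inhibition vs vehicle ctrl.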

Test [2] is described as follows: NCI Yeast Anticancer Drug Screen. Data for the mec2-1 strain (AID 157). The note with it: S. cerevisiae mec2-1 strain, at 50.0 µM, active compounds read high. The procedure, abridged: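 Each compound was tested on mec2-1 yeast, a strain altered in DNA damage repair or cell cycle control. Growth inhibition is reported relative to vehicle.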
The nature of test [3]: NCI Yeast Anticancer Drug Screen. Data for the sgs1 mgt1 strain (AID 161).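 Also: 0% = growth of cultures given vehicle only.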 Conditions: S. cerevisiae sgs1 mgt1 strain, at 50.0 µM, active compounds read high. The procedure, abridged:
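Genetically altered yeast, compound exposure, growth inhibition relative to vehicle.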

Test [4] in a line: NCI Yeast Anticancer Drug Screen. Data for the cln2 rad14 strain (AID 165).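 Also: 0% = growth equal to vehicle treated cultures.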 The note with it: S. cerevisiae cln2 rad14 strain, at 50.0 µM, active compounds read high. The procedure, abridged:
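Test compounds were added to cln2 rad14 yeast cultures; inhibition of growth was then determined by comparison with vehicle treatment.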

Test [5] can be described thus: NCI Yeast Anticancer Drug Screen. Data for the bub3 strain (AID 167). The note with it: S. cerevisiae bub3 mutant strain, at 50.0 µM, active compounds read high. Summed up: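 Yeast carrying a defined mutation is treated with each compound, and growth is compared with that of vehicle-exposed cells to give inhibition.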
The nature of test [6]: NCI Yeast Anticancer Drug Screen. Data for the mlh1 rad18 strain (AID 175). Conditions: S. cerevisiae mlh1 rad18 strain growth inhibition; at 50.0 µM; active compounds read high. The procedure, abridged:
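Inhibition values reflect reduced growth of mutant yeast versus vehicle-treated controls following compound exposure; the mutations affect DNA damage repair.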

Consider `COc1ccc2c(ccc3nc(C)[nH]c(=O)c32)c1`, for which the growth inhibition in test [1] was 5.3%; in test [2], -5.35%; in test [3], 2.95%; in test [4], -30.2%; in test [5], -10.6%; in test [6] it was -6.3%.

As to `COc1cc(C=O)ccc1OC(=O)Nc1cccc(Cl)c1C`, the growth inhibition in test [1] is -0.55%; in test [2] it was 18.6%; in test [3], 15.8%; in test [4] it was 1.9%; in test [5], 37.2%; in test [6], 17.8%.

Regarding `C[N+](C)(C)c1ccc(C(=O)[O-])cc1`, the growth inhibition in test [1] was 3.55%; in test [2], 18.8%; in test [3], -0.4%; in test [4], 0.55%; in test [5], 16%; in test [6], 8.1%.

Take `CC1=NC(C(=O)O)C(C)(C)S1` (stereo unspecified): the growth inhibition in test [1] is 2.6%; in test [2], -8.3%; in test [3], -22.2%; in test [4] it was -0.95%; in test [5], -3.4%; in test [6], -6%.

Consider `NS(=O)(=O)c1ccc(N=C2C=CC(=O)C=C2)cc1`, for which the growth inhibition in test [1] is 13.6%; in test [2], 4.5%; in test [3], -0.2%; in test [4] it was -36.4%; in test [5], -4.05%; in test [6], -3.95%.

Turning to `O=C1c2c(F)c(F)c(F)c(F)c2SC2=Nc3cccc4cccc(c34)N12`, the growth inhibition is -17.5% in test [1]; -3.8% in test [2]; -37.3% in test [3]; -14.5% in test [4]; -4.25% in test [5]; -37.8% in test [6].

As for `CCCCCC(=O)Oc1c(C(C)CC)cc([N+](=O)[O-])cc1[N+](=O)[O-]` (stereo unspecified), the growth inhibition in test [1] was 97.5% (active); in test [2], 97% (active); in test [3] it was 98.5% (active); in test [4], 97.7% (active); in test [5] it was 97.3% (active); in test [6], 98.2% (active).

Take `Nc1ncc2ncn(C3CCC(CO)O3)c2n1` (stereo unspecified): the growth inhibition was -6.9% in test [1]; -10.1% in test [2]; -22.2% in test [3]; -4.65% in test [4]; -10.8% in test [5]; -6.45% in test [6].

Consider `Cc1noc(NC2=CC(=O)C(=O)c3ccccc32)c1C`, for which the growth inhibition is 34.8% in test [1]; 8.45% in test [2]; 40.8% in test [3]; 8% in test [4]; 28.6% in test [5]; 42.7% in test [6].

Consider `COc1ccc2c(c1)CCN1CCc3ccccc3CC21` (stereo unspecified), for which the growth inhibition is 30.6% in test [1]; 43.4% in test [2]; 58.5% in test [3]; 45.9% in test [4]; 53.4% in test [5]; 42.6% in test [6].

`COc1ccc(NC(=S)Nc2ccccc2)cc1`: the growth inhibition is 4.8% in test [1]; -36.8% in test [2]; -22.6% in test [3]; -46.9% in test [4]; -21.8% in test [5]; -8.4% in test [6].

As to `CN(C)c1cc(-c2ccccc2)oc(=O)c1Cl`, the growth inhibition is 11.6% in test [1]; -19.8% in test [2]; -24.2% in test [3]; -22.2% in test [4]; -16.2% in test [5]; -9.15% in test [6].

On to `CC(=C/C=C/C=C(C)\C=C\C=C(\C)C(=O)O)/C=C/C=C(/C)C(=O)O`, for which the growth inhibition is 18.1% in test [1]; -7.95% in test [2]; 8.65% in test [3]; 7.75% in test [4]; 16.4% in test [5]; 16.9% in test [6].

Regarding `C=C(C)C(=O)OC1CC2(C)OC2CC(OC(C)=O)/C(C)=C/C2OC(=O)C(=C)C21` (stereo unspecified), the growth inhibition in test [1] is 20.8%; in test [2], 49.7%; in test [3] it was 31.7%; in test [4], 39.5%; in test [5], 46.6%; in test [6], -7.5%.

Regarding `Nc1ccc(S(=O)(=O)n2cccc2)cc1`, the growth inhibition is -8.9% in test [1]; 1.2% in test [2]; -19.9% in test [3]; -6.4% in test [4]; -9.25% in test [5]; -10.5% in test [6].

Consider `Cc1ccc(C2SC(N)=Nc3c2c(C)nn3C(=O)c2ccncc2)cc1` (stereo unspecified), for which the growth inhibition was -27.6% in test [1]; -33.2% in test [2]; -20% in test [3]; -21.7% in test [4]; -28% in test [5]; -23.6% in test [6].

For the molecule `O=C(CCCl)Nc1cccc(CCC(=O)c2ccccc2NC(=O)CCCl)c1`, the growth inhibition in test [1] was -8.1%; in test [2], -18.1%; in test [3], -4.2%; in test [4], -15.9%; in test [5], -7.1%; in test [6], -10.4%.

`COC(=O)c1cccc2c1cc(Br)c1ccccc12`: the growth inhibition in test [1] was 1.75%; in test [2] it was 11.6%; in test [3] it was 14.2%; in test [4], -30.4%; in test [5], 1.35%; in test [6] it was 16.3%.

As to `NC(Cc1ccccc1)=NCC(=O)O`, the growth inhibition in test [1] was -40.5%; in test [2], -7.9%; in test [3] it was -29.4%; in test [4], -79.9%; in test [5], -19.7%; in test [6], -25.2%.

Turning to `COc1ccccc1NC(=O)C(C#N)=C(SC)SC`, the growth inhibition in test [1] was 2.05%; in test [2], -14.2%; in test [3] it was 0.1%; in test [4] it was 18.6%; in test [5], -22.4%; in test [6], -13.7%.

As to `O=C1CSCc2sccc21`, the growth inhibition in test [1] is 37%; in test [2] it was 26.1%; in test [3], 6.55%; in test [4], -14.4%; in test [5], 17.3%; in test [6], 2.95%.

With `Cc1cccnc1NCc1ccccn1`, the growth inhibition is 3.1% in test [1]; -0.9% in test [2]; 15.1% in test [3]; 4.35% in test [4]; 1.75% in test [5]; 3.35% in test [6].

For the molecule `CCC(C)(CC)OC(=O)c1ccc([N+](=O)[O-])cc1`, the growth inhibition in test [1] was -0.35%; in test [2] it was -0.45%; in test [3], 5.05%; in test [4], -7.4%; in test [5], 2.85%; in test [6], 43.3%.

Regarding `CCO[Si](CCCN)(OCC)OCC`, the growth inhibition in test [1] was -37.5%; in test [2] it was -58.2%; in test [3] it was -36.2%; in test [4], 0.95%; in test [5] it was -22.1%; in test [6], -33.8%.

Turning to `Cc1c(Br)c(Br)nn1C(C)C(=O)N(C)C` (stereo unspecified), the growth inhibition in test [1] was 1.75%; in test [2], 1.6%; in test [3], -4.55%; in test [4] it was -40.8%; in test [5] it was -31.8%; in test [6], 4.45%.

For the molecule `O=C(O)CC(C(=O)O)=C1CCCCC1`, the growth inhibition in test [1] was 11.8%; in test [2], 13.4%; in test [3], 0.5%; in test [4], 8.15%; in test [5], 8.75%; in test [6] it was -0.3%.

As to `CC(C)CCCC(C)C1CCC2C3CC=C4CC(OC(=O)C56C=CC(=O)C5C5C=CC6CC5)CCC4(C)C3CCC12C` (stereo unspecified), the growth inhibition in test [1] is 11.4%; in test [2], 21.6%; in test [3], -1.2%; in test [4] it was 2.25%; in test [5] it was 1.65%; in test [6], 20.9%.

As for `Cc1nc2c(SCc3ccccc3)ncnc2o1`, the growth inhibition was 16.1% in test [1]; -9.5% in test [2]; 14.9% in test [3]; 22.8% in test [4]; 35.4% in test [5]; 19.5% in test [6].

Consider `COc1ccc(OC)c(-c2cc(C(=O)O)c3cc4ccccc4cc3n2)c1`, for which the growth inhibition was 5.85% in test [1]; 6.05% in test [2]; -32.8% in test [3]; -69% in test [4]; -52.8% in test [5]; 17.2% in test [6].

As to `CCOC(=O)/C(F)=C/c1ccc(C)cc1`, the growth inhibition in test [1] is 20.6%; in test [2], -8.55%; in test [3], 3.85%; in test [4], 11.1%; in test [5], 0.15%; in test [6], 8.4%.

As to `CCCC(=O)c1ccc(O)cc1`, the growth inhibition is 4.65% in test [1]; 3.45% in test [2]; -6.2% in test [3]; -12.6% in test [4]; 4.05% in test [5]; 0.2% in test [6].

`O=NN(CCCl)C(=O)NC1c2cc(Cl)ccc2-c2c(Cl)cc(Cl)cc21` (stereo unspecified): the growth inhibition in test [1] was 84.3% (active); in test [2], 59.3%; in test [3] it was 73.7% (active); in test [4], 48.5%; in test [5], 22.8%; in test [6] it was 86.5% (active).

Regarding `Cc1ccc(C)c2c1CCc1cc3ccccc3nc1-2`, the growth inhibition in test [1] was 26.4%; in test [2] it was -7.5%; in test [3], 11.8%; in test [4], 7.9%; in test [5], 30.2%; in test [6], 13.8%.

Regarding `COc1ccc(OC)c(CC(N)=O)c1`, the growth inhibition is -5.5% in test [1]; 4.6% in test [2]; -0.9% in test [3]; -23.8% in test [4]; 21.4% in test [5]; -8.85% in test [6].

With `N/C(=N\N=C\c1ccccn1)NO`, the growth inhibition was 1.05% in test [1]; -12.6% in test [2]; -5.35% in test [3]; -6.95% in test [4]; -6.15% in test [5]; 0.7% in test [6].

Regarding `O=C1NC(=O)C(c2ccccc2)(C2CCOCC2)N1` (stereo unspecified), the growth inhibition in test [1] was 11.1%; in test [2], 3.05%; in test [3], -2.65%; in test [4], -54.9%; in test [5], -9.65%; in test [6] it was 28.4%.

For `NC(Cc1c[nH]c2ccc([N+](=O)[O-])cc12)C(=O)O` (stereo unspecified), the growth inhibition was 15.9% in test [1]; -28.6% in test [2]; -24.8% in test [3]; 2.45% in test [4]; -48.6% in test [5]; -7.7% in test [6].

`O=C1c2ccccc2-c2cc(Br)c(NC(=O)C3CCCCC3C(=O)O)cc21` (stereo unspecified): the growth inhibition in test [1] was 0.2%; in test [2] it was 3.55%; in test [3], 20.6%; in test [4], 25.8%; in test [5], -1.2%; in test [6], 3.6%.

Take `CC/C=C\CCCCC`: the growth inhibition in test [1] was 0.4%; in test [2], -13.7%; in test [3], -12.6%; in test [4], 0.05%; in test [5] it was -10.8%; in test [6], 4.7%.

With `CCOC(=O)C(C=C(C)C)(CC)C(=O)OCC`, the growth inhibition in test [1] was 2.5%; in test [2], -17%; in test [3] it was -5.7%; in test [4], -4.55%; in test [5], -17.1%; in test [6] it was -21.9%.

Turning to `CC1=C(O)C(=O)C2C(=O)C1C(C)C2c1ccccc1` (stereo unspecified), the growth inhibition was -5.45% in test [1]; 3.05% in test [2]; -32.2% in test [3]; -7.6% in test [4]; -11.6% in test [5]; -13.9% in test [6].
